# Compound activity (PubChem)
# This is a sample that favours compounds with a hit; in the whole collection about 4.9% have one here.
# tim23-1 inh – inhibits growth of tim23-1 mutant yeast | S. cerevisiae tim23-1 growth, BacTiter-Glo luminescence, 24 h | inhibition, % at 20 µM | 1.3% of 330,000 active | AID 463212;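 active = growth inhibition of the mutant yeast at or above 50%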;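 note: temperature-sensitive mutant grown at 25 °C; plate controls were DMSO-treated mutant yeast for no effect and medium wells lacking yeast for full effect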
# SKKanGAS inh – blocks kanamycin growth of S. pyogenes SKKanGAS strain | BacTiter-Glo, 6 h | inhibition, % at 7.5 µM | 1.3% of 300,000 active | AID 1662;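 active = mean replicate score, as percent of positive control median, at least 50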;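 note: strain carries kanamycin resistance gene driven by streptokinase promoter and grows in 40 µg/ml kanamycin; loss of luminescence reflects streptokinase promoter inhibition or plain growth inhibition; 0% = median of DMSO wells and 100% = positive control at its reference dose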
# TIM10 inh – TIM10 yeast growth inhibition; 1.4% of 330,000 active; AID 463195; inhibition, % at 10 µM; S. cerevisiae TIM10 strain growth, BacTiter-Glo luminescence, 24 h;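 active = inhibition of 40% or more at the single tested concentration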;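 note: wild-type TIM10 isogenic control strain grown at permissive 25 °C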
# NALP3 yeast inh – NALP3 inhibition in yeast | Yeast reconstituted NLRP3/ASC/caspase-1, beta-gal luminescence, 24 h | inhibition, % at 10 µM | 0.39% of 330,000 active;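 active = inhibition of 50% or more; inactive = inhibition below 50%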;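 note: plate controls were induced DMSO wells for no effect and uninduced yeast grown without galactose for full effect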
# NALP1 inh – blocks the NALP1 inflammasome reconstituted in yeast. inhibition, % at 10 µM. S. cerevisiae NALP1/ASC/caspase-1 growth, X-gal OD620, 72 h. 0.61% of 280,000 active; in the data active = inhibition mostly above about 24%, no sharp cut-off; inactive = mostly below about 32%
# tim10-1 inh – growth inhibitors of tim10-1 mutant yeast; 2.2% of 330,000 active; inhibition, % at 20 µM; S. cerevisiae tim10-1 ts strain growth, BacTiter-Glo, 24 h;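 active = inhibition of at least 40%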;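 note: mutant grown at 25 °C; 0% = DMSO wells with yeast and 100% = wells holding no yeast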
# Numbers without * were called inactive; . = no result shown.
SMILES,tim23-1 inh,SKKanGAS inh,TIM10 inh,NALP3 yeast inh,NALP1 inh,tim10-1 inh
CC(=O)c1cccc(NC(=S)NC(=O)c2ccc(C)cc2Cl)c1,-3,-13,12,9,37*,12
COc1ccccc1C(=O)NNC(=S)NC(=O)c1ccco1,-62,65*,-26,38,7,-9
Cc1cccc(C(=O)NCC(=O)N2CCOCC2)c1,7,51*,-7,7,8,-1
O=C(CSc1nc(O)cc(=O)[nH]1)N1c2ccccc2CCc2ccccc21,20,1,19,12,.,22
CC[C@]12c3[nH]c4ccc(Cl)cc4c3CCN1C(=O)[C@@H](CC(=O)NCCc1ccccn1)C[C@@H]2C(=O)N1CCN(C(=O)c2ccco2)CC1,28,.,-6,.,.,5
O=C(Nc1nnc(-c2ccc3c(c2)CCCC3)o1)C1CCCCC1,-27,81*,-25,14,6,-44
COC(=O)[C@]1(C)N[C@H](CN(C)S(=O)(=O)c2ccc(OC(F)(F)F)cc2)[C@@H]2C(=O)N(Cc3ccccc3)C(=O)[C@@H]21,4,.,9,-2,.,-8
COc1cc(C(Nc2ccccn2)c2ccc3ccc(C)nc3c2O)cc(OC)c1O (stereo unspecified),20,9,11,5,-10,38
c1ccc(CSC2=NNC(c3ccccn3)S2)cc1 (stereo unspecified),24,83*,23,19,.,36
N=C(N)N=Nc1c(O)[nH]c2ccc(Br)cc12,1,1,7,8,10,3
COc1cccc(-c2nc(N3CC(C)CC(C)C3)c3ccccc3n2)c1O (stereo unspecified),-26,65*,-15,10,0,8
O=C(C[C@@H]1C/C=C/CC[C@@H](Cc2ccc(F)cc2)C(=O)O[C@@H](c2ccccc2)CNC1=O)NCCO,8,.,-2,-5,.,8
CN(c1ccccc1)S(=O)(=O)c1cccc(C(=O)OCC(=O)NCc2ccco2)c1,5,1,20,-14,24*,17
COc1ccc(NC(=O)c2cc(-c3cccnc3)nc3ccc(C)cc23)cc1OC,.,.,.,.,34*,.
O=C(N/N=C/c1ccccc1)c1ccco1,15,1,-2,8,-38,-14
CCN1CCCC1CNC(=O)C(=O)NC(C)c1ccccc1 (stereo unspecified),13,3,0,4,8,-3
Cc1ccccc1-c1nc(CS(=O)(=O)CC(=O)N2CCCCC2)c(C)o1,21,-2,1,3,26,3
CCOC(=O)COc1ccccc1/C=C\[N+](=O)[O-],.,5,.,.,102*,.
O=C(CN1c2ccccc2Sc2ccccc21)NNC(=O)Nc1cccc(Cl)c1,29,50*,11,-3,.,23
C#CCN(C)CCCOc1ccc(Cl)cc1Cl,3,3,4,46,56*,-2
C/C(=N\NC(=O)COc1ccccc1-c1ccccc1)c1ccc(O)cc1O,21,86*,8,15,.,17
Cn1c(O)c(N=NC(=O)c2cc(-c3cccs3)nc3ccccc23)c2ccccc21,2,80*,2,28,40,9
CCC1CSC(Nc2ccc(C(=O)/C=C/c3ccc(OC)c(OC)c3)cc2)=N1 (stereo unspecified),32,24,37,10,18,16
Oc1ccccc1N=Cc1sc2ccccc2c1Cl,11,1,0,29,54*,-17
CC1=C(OC(=O)c2ccccc2)C(C)(C)C(c2ccc(Br)cc2)OC1=O (stereo unspecified),33,12,11,10,7,16
SMILES,tim23-1 inh,SKKanGAS inh,TIM10 inh,NALP3 yeast inh,NALP1 inh,tim10-1 inh
COc1cccc(C(=O)N2CCN(C(=O)C3CC3)CC2)c1,-4,0,-8,1,5,7
CN(Cc1ccccc1)C(=O)COC(=O)c1cc2ccccc2oc1=O,3,.,2,4,.,-6
COc1ccc(C2SCCN2S(=O)(=O)c2ccc(NC(C)=O)cc2)cc1 (stereo unspecified),37,4,32,13,-12,28
CCCc1ccc(-c2cc(N)n[nH]2)cc1,11,113*,14,-5,4,21
O=C(N/N=C/c1cc([N+](=O)[O-])ccc1O)C(O)(c1ccccc1)c1ccccc1,15,51*,-9,26,2,-10
CSCCC(=O)N1CCC(n2nccc2NC(=O)CCc2ccccc2)CC1,-2,16,-1,7,20,-6
N=C1/C(=C/c2cccs2)C(=O)N=C2SN=C(SCc3ccccc3)N12,5,81*,15,-3,10,9
Cc1ccc(-c2nn(-c3ccccc3)cc2/C=N/NC(=O)CSc2nnc(C)n2-c2ccccc2)cc1,17,54*,11,0,3,11
COc1ccc(NC(=O)c2cc3c(s2)CCC(C)C3)cc1S(=O)(=O)N1CCOCC1 (stereo unspecified),19,6,10,-10,28,21
CCN(CC)CCN(Cc1cc2cc3c(cc2[nH]c1=O)OCCO3)C(=S)NC,4,-1,-9,24,2,-15
COc1cc(CC(NC(C)=O)C(=O)NC2CCN(c3c4c(nc5ncnn35)CCC4)CC2)cc(OC)c1 (stereo unspecified),4,0,3,4,6,-11
COC(=O)C1=C(Nc2ccccc2NC(=O)c2ccccc2C(=O)O)CSC1,28,3,17,5,.,21
CC(C)(C)c1nc2c(C#N)c(-c3ccc(Cl)cc3)ccn2n1,39,20,-9,18,38*,37
Cc1noc(NS(=O)(=O)c2ccc(NC(=O)c3ccc(Cl)c(S(=O)(=O)N(C)c4ccccc4)c3)cc2)c1C,2,.,14,2,.,-4
COc1ccc(-c2nnc(Nc3nc4c(OC)cccc4s3)o2)cc1,.,73*,.,.,-9,.
Cc1ccc2nc(NC(=O)c3ccc(NS(=O)(=O)c4cccs4)cc3)sc2c1,-4,62*,-2,22,26,9
Cc1cc(SCC(=O)N/N=C/c2ccc(O)c(O)c2O)c(C)cc1Br,50,69*,34,7,-11,33
CN(C)S(=O)(=O)c1ccc(C(=O)Nc2nnc(-c3ccc4c(c3)CCCC4)o2)cc1,2,94*,-1,-5,19,12
COc1ccc(/C=C/C(=O)NC(=S)NNC(=O)Cc2cccs2)cc1OC,-20,67*,0,10,2,35
CCN(c1ccccc1)S(=O)(=O)c1cccc(C(=O)N2CCN(S(=O)(=O)c3ccccc3)CC2)c1,34,-7,6,26,-2,14
CCOC(=O)Cc1c(C)nc2c(-c3cccc(Br)c3)c[nH]n2c1=O,13,95*,7,4,7,6
COc1cc(OC)cc(C(=O)NC(=S)NNC(=O)[C@H]2C[C@@H]2c2ccccc2)c1,-12,105*,-20,9,1,-18
COc1ccc2c(c1)c(/C=N/Nc1nc3ccccc3[nH]1)c(C)n2C,16,71*,-7,14,21,20
CCC(C)NCCOCCOc1ccc(Cl)cc1Br (stereo unspecified),5,0,-14,30,16,3
O=c1[nH]c(=O)n([C@H]2C[C@H](O)[C@@H](CO)O2)cc1F,.,92*,.,.,15,.
C[C@H]1C(=O)N(C)CCN1C(=O)c1ccccc1OC1CCN(S(C)(=O)=O)CC1,-1,-8,-4,0,24*,-12
